# In PubChem BioAssay AID504832 (National Center for Advancing Translational Sciences (NCATS), 2011):
# Out of some 310,000 compounds screened, about 18,000 (5.8%) were called active. Not shown: some 22% with an inconclusive outcome. This is one part of a sample in which actives are shown more often than they occur. Calls come from the whole dose curve; as a rule, active = well fitted inhibition curve with a large enough effect; inconclusive = small, poorly fitted or top-dose-only effect, or another doubt; inactive = no such curve, though single readings can be large or run the other way.
# Test: Primary qHTS for delayed death inhibitors of the malarial parasite plastid, 48 hour incubation
# Details: P. falciparum luciferase growth in erythrocytes; series mostly up to 28.7 µM; activity change, negative = inhibition: at the top concentration
# Procedure, shortened: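 Parasite viability was followed by luminescence of a genomically integrated firefly luciferase. Cultures held 0.1% parasitemia at 2% hematocrit (final), incubated under 5% CO2 at 37 C.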
# % is set by controls: 0 for no effect and ±100 for the full control effect; potency is the fitted concentration of half-maximal effect.
SMILES,"activity change, negative = inhibition",Potency
CC(=O)Nc1c2c(nn1-c1ccc(C)cc1C)CS(=O)C2 (stereo not drawn),14.5% (inactive),
COc1ccc(C(=O)/C=C/c2ccc(OC3CSC3)cc2)cc1,-13% (inactive),
CC1CCCCC1NC(=O)CCS(=O)(=O)c1ccc2c(c1)NC(=O)CO2 (stereo not drawn),9.15% (inactive),
CC(C)Oc1ccc(CCc2nnc(SCC(=O)O)n2-c2ccccc2)cc1,1.18% [at 5.75 µM] (inactive),
CCOC(=O)C1=C(c2ccccc2)NC(=S)NC1c1ccc(Cl)cc1 (stereo not drawn),-22.2% (inactive),
Cc1ccc(C(=O)NCC(=O)OCC(=O)NC2CCCCCCC2)cc1,-0.0814% (inactive),
CC(C)Nc1ncnc2c1nnn2Cc1ccccc1,-4.05% (inactive),
Cn1nnnc1SCC(=O)N1CCN(Cc2ccccc2)CC1,-3.12% (inactive),
CC(=O)c1ccc(Oc2cc(C)nc(-n3nc(C)cc3C)n2)cc1,,11.7 µM (active)
Cn1c(=O)oc2cc(S(=O)(=O)NCCC(=O)NCc3ccccc3Cl)ccc21,4.72% (inactive),
CN(C)CCCCCN(C)Cc1cc2ccccc2o1,,4.65 µM (active)
Cc1c(Cl)cccc1NC(=O)CSc1ccc(-c2cccnc2)nn1,2.52% (inactive),
COc1ccc(C(=O)NCc2nnc(SCC(=O)NC3=NCCS3)n2C)cc1,10.4% (inactive),
Cc1ccc(NS(=O)(=O)c2ccc(-c3coc(C)n3)cc2)c(C)c1,32.4% (inactive),
Cc1ccc(S(=O)(=O)N(Cc2ccc(Cl)cc2)c2ccccc2C(=O)NCc2cccnc2)cc1,,13.1 µM (active)
C=CCn1cc(C(=O)NCc2ccc(Cl)cc2)c(=O)c2cc(S(=O)(=O)N(CC)CC)ccc21,,11.7 µM (active)
O=C(Nc1cccc(C(=O)N2CCCC2)c1)c1ccccc1,13.1% (inactive),
CCOC(=O)C1=C(C)NC(=O)NC1c1ccccc1 (stereo not drawn),21.4% (inactive),
CC(=O)NC12CC3CC(C1)CC(C(=O)N1CCN(C(=O)c4ccco4)CC1)(C3)C2,85.7% (inactive),
CCOC(=O)N1CCN(Cc2nc3cc(NC(C)=O)ccc3n2C)CC1,19.6% (inactive),
CNS(=O)(=O)c1ccc(NC(=O)Nc2ccc3c(c2)OCO3)cc1,125% (inactive),
CCC(NC(=O)C1CCCC1)c1ccc(C)cc1 (stereo not drawn),5.68% (inactive),
CCCCCN(C(=O)CCC(=O)OCC(=O)NCc1ccc(OC)cc1)c1c(N)n(CCCC)c(=O)[nH]c1=O,11.3% (inactive),

SMILES,"activity change, negative = inhibition",Potency
COc1ccc(NC(=S)NCCN2CCC(C)CC2)cc1,17.2% [at 5.75 µM] (inactive),
Cc1ccc(NC(=O)CCCNC(=O)c2ccc(Cl)cc2)cc1S(=O)(=O)N1CCCCC1,6.37% (inactive),
Cc1ccc(-c2nnn(CC(=O)N(CCO)C(C(=O)NC(C)(C)C)c3ccncc3)n2)cc1 (stereo not drawn),22.3% (inactive),
CC(C)C[C@H](CO)Nc1nc(N(C)c2cccc(Cl)c2)c2ncn(C(C)C)c2n1,,13.1 µM (active)
COc1ccc(C(=O)Nc2ccc(C(=O)NCC3CCCO3)cc2)c(OC)c1OC (stereo not drawn),-27.4% (inactive),
CCCCOc1ccc(-c2ncc(C(=O)OCC)c(N)n2)cc1,158% (inactive),
COc1cccc(-c2coc3cc4oc(=O)c(CC(=O)O)c(C)c4cc23)c1,-6.56% (inactive),
CC(=O)c1sc(NC(=O)CCCOc2ccccc2C)nc1C,9.54% (inactive),
CC(=O)Nc1ccc(Nc2ncnc3c2nnn3Cc2ccccc2Cl)cc1,-22.4% (inactive),
COc1ccc(/C=N\NC(=O)c2sc(N)nc2C)cc1OC,12.7% (inactive),
CC(C)(C)n1nnnc1C(c1ccccc1F)N1CCN(C(=O)c2ccco2)CC1 (stereo not drawn),-24.8% (inactive),
Cc1cc(S(=O)(=O)c2cc3ccc(O)c(C)c3oc2=O)ccc1F,8.19% [at 0.00184 µM] (inactive),
COc1ccccc1NC1=NC(c2ccc(Cl)cc2)N=C(N)N1 (stereo not drawn),,10.4 µM (active)
CC1C(=O)Nc2ccccc2N1C(=O)c1c(F)cccc1F (stereo not drawn),-12% (inactive),
CN(c1ccccc1)S(=O)(=O)c1cccc(NC(=O)Cc2ccc(Cl)cc2)c1,,11.7 µM (active)
CCCSc1nc2c(c(=O)[nH]c(=O)n2C)n1CCc1ccccc1,5.19% (inactive),
Cc1nn(-c2ccccc2)c(C)c1/C=N/NC(=O)CSc1nc2ccccc2c(=O)n1-c1ccccc1,4.39% (inactive),
O=C(c1cccc(S(=O)(=O)Nc2ccccc2Cl)c1)N1CCN(C(=O)c2ccco2)CC1,-20.7% (inactive),
CCOC(=O)N1CCN(Cc2nc(N)nc(Nc3ccc(C)cc3)n2)CC1,21.1% (inactive),
CC(C)C(=O)N1CC(=O)Nc2ccc(F)cc2C1c1ccc(F)cc1 (stereo not drawn),-8.58% (inactive),
CCOc1ccc(CNC(=O)CCC(=O)N2CCSc3ccccc32)cc1,10.3% (inactive),
Cc1cc2nc3c(=O)n(Cc4ccccc4)c(=O)[nH]c3nc2cc1N,-1.25% (inactive),
O=C(c1cc(COc2cccc(C(F)(F)F)c2)on1)N1CCSCC1,5.36% (inactive),

SMILES,"activity change, negative = inhibition",Potency
COc1ccc(C(CNC(=O)c2ccc(NS(=O)(=O)c3ccc(F)c(C)c3)cc2)N(C)C)cc1 (stereo not drawn),,14.7 µM (active)
Cc1ccc2nc(N3C(=O)C(O)=C(C(=O)c4ccco4)C3c3cccc(O)c3)sc2c1 (stereo not drawn),93% (inactive),
O=C(Cn1ncc(N2CCCC2)c(Br)c1=O)c1ccc(Cl)cc1,94.5% (inactive),
CCCCc1nc(NCc2ccccc2)c(C#N)c2c1CCCC2,,6.57 µM (active)
COc1ccc(N(CCC(=O)NCCc2ccccc2)S(=O)(=O)c2ccc(C)cc2C)cc1,-3.86% (inactive),
COc1ccc(/C=N/NC(=O)c2ccc(Cl)cc2)cc1COC(C)=O,3.27% (inactive),
CCC(C)N1CC(=O)N2Cc3[nH]c4ccccc4c3C[C@H]2C1=O (stereo partly drawn),-9.23% (inactive),
CCOc1ccc(S(=O)(=O)N2CCCCC2)cc1NC(=O)CN1CCCC1c1cccs1 (stereo not drawn),,4.65 µM (active)
c1ccc(Cc2ccc(OCCn3ccnc3)cc2)cc1,,9.28 µM (active)
COc1ccc(C(=O)O)cc1S(=O)(=O)NCc1cccnc1,13.9% (inactive),
O=C(O)c1cccnc1Sc1ncnc2sc3c(c12)CCC3,-7.35% (inactive),
Cc1ccc(NS(=O)(=O)c2ccc(N/N=C/c3ccccc3OCC(=O)O)c([N+](=O)[O-])c2)c(C)c1,,11.7 µM (active)
CC(Sc1nnc(CNC(=O)c2ccccc2F)n1C)C(=O)Nc1nccs1 (stereo not drawn),5.18% (inactive),
O=C(COC(=O)c1cc(S(=O)(=O)N2CCOCC2)ccc1Cl)NCCc1ccccc1,15.4% (inactive),
COc1cc(/C=N/NC(=O)c2ccccc2)ccc1OS(=O)(=O)c1ccccc1,,10.4 µM (active)
Cc1ccc(S(=O)(=O)N(C)CC(=O)NC2CCCC2)cc1,-26.8% (inactive),
Cc1cc(NC(=O)COc2ccc([N+](=O)[O-])cc2)no1,-10.4% (inactive),
Cc1cccnc1NC(=O)Cn1c(=O)oc2ccccc21,-5.88% (inactive),
CC(NS(=O)(=O)c1ccc(Br)cc1)C(=O)NCC1CCCO1 (stereo not drawn),6.32% (inactive),
COc1ccc(N(CC(=O)NCc2ccc(F)cc2)C(=O)CCC(=O)Nc2nccs2)cc1,9.32% (inactive),
CCc1ccc(Oc2coc3cc(O)ccc3c2=O)cc1,62.3% (inactive),
COCCNC(=O)C(c1ccc(C)o1)N(Cc1cccs1)C(=O)c1snc(C(N)=O)c1N (stereo not drawn),-9.83% (inactive),
